The list is not random: actives were taken first. Their share in the collection is about 19%.
HT1080NT lethal = kills 2HG-producing HT-1080-NT fibrosarcoma cells; HT-1080-NT fibrosarcoma viability, CellTiter-Glo ATP luminescence, 48 h; Potency, µM (highest dose often 46.1 µM), for the others: at the highest dose activity, negative = less viability, hits mostly cytotoxic; actives 1.6% (n = 360,000); AID 686970;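 also: NT is the 2HG producing partner of a matched IDH1 knockdown line; 0% = DMSO-treated cells and -100% = media-only wells without cells; nearly all actives have a fitted effect of over 55% in size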
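Luminescent CellTiter-Glo readout after 48 hours of compound exposure at 37 degrees C defined viability of HT-1080-NT cells. Activity was normalized to DMSO wells and cell-free media wells; concentration-response curves were fitted and assigned curve classes.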
KB-V1 MDR tox = kills drug-selected multidrug resistant KB-V1 cells; KB-V1 MDR cells viability, CellTiter-Glo, 72 h; Potency, µM (top dose mostly 46.1 µM), most hits filed as cytotoxic; actives 3.4% (n = 400,000); AID 1347076; also: nearly all actives have a fitted effect of over 60% in size
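Cells of the MDR subline KB-V1 are plated, dosed with compound at multiple concentrations, and incubated 72 h at 37 degrees C; CellTiter-Glo is then added and luminescence read after 10 min.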
TDP1 cell CPT = growth inhibition of DT40 Tdp1-/-;hTDP1 cells with camptothecin (screen for TDP1 inhibitors). chicken DT40 Tdp1-/-;hTDP1 cells + 20 nM CPT, ATP luminescence, 48 h. Potency, µM (highest dose often 46.2 µM), for the others: at the top dose activity change, negative = growth inhibition, most hits filed as inhibitors. actives 12% (n = 420,000); also: nearly all actives have a fitted effect of over 55% in size
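Cell growth measured by CellTiter-Glo luminescence after a minimum 48 h, 37 C compound exposure with 20 nM CPT in Tdp1-knockout DT40 cells stably expressing hTDP1, seeded 400/well; qHTS titration format.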
KB-3-1 cytotox = kills parental KB-3-1 adenocarcinoma cells. KB-3-1 viability, CellTiter-Glo ATP luminescence, 72 h. Potency, µM (highest dose often 46.1 µM), hits mostly cytotoxic. actives 1.4% (n = 400,000). AID 1347075; also: nearly all actives have a fitted effect of over 60% in size
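Luminescent ATP read-out (CellTiter-Glo) measures survival of drug-naive KB-3-1 cells after 72 h compound exposure at 37 °C. Titration series was screened from lowest to highest concentration, with DMSO vehicle plates as background controls.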
HT1080 IDH1KD tx = HT-1080 IDH1 knockdown cell toxicity (counter line); HT-1080 IDH1 knockdown viability, ATP luminescence, 48 h; Potency, µM (series often up to 46.1 µM), without a hit: top-dose activity, negative = toxicity, most hits filed as cytotoxic; actives 2% (n = 360,000);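 also: 0% = DMSO wells and -100% = cell-free medium wells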
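HT-1080-IDH1KD cells (IDH1 knocked down), 750/well in RPMI with 5% FBS, treated with compound 48 h at 37 degrees C. Viability by CellTiter-Glo luminescence, normalised to DMSO and no-cell wells; concentration-response curves classed.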
TDP1 cell noCPT = qHTS for Inhibitors of human tyrosyl-DNA phosphodiesterase 1 (TDP1): qHTS in cells in absence of CPT. DT40 Tdp1-/- hTDP1 cells, no CPT, ATP luminescence, 48 h. Potency, µM (series often up to 46.2 µM), for inactives: top-dose activity change, negative = growth inhibition, most hits filed as inhibitors. actives 15% (n = 420,000). AID 686978, 2013; also: nearly all actives have a fitted effect of over 55% in size
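A cellular qHTS used chicken DT40 cells lacking endogenous Tdp1 but carrying stably transfected human TDP1. Compounds were applied without camptothecin, and cell growth kinetics were judged by ATP-dependent luminescence after ≥48 hr.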
An asterisk follows results filed as active; i = inactive; u = inconclusive; x = no result given. Calls follow the shape of the dose curve; as a rule, active = well fitted curve in the direction sought with a large enough effect; inconclusive = small, poorly fitted or top-dose-only effect, or another doubt; inactive = no such curve, though single readings can be large; an effect the other way counts as inactive or inconclusive. Unless noted, % is scaled to controls: 0 for no effect and ±100 for the full control effect; potency is read from the fitted curve at half-maximal effect.

SMILES	HT1080NT lethal	KB-V1 MDR tox	TDP1 cell CPT	KB-3-1 cytotox	HT1080 IDH1KD tx	TDP1 cell noCPT
CC(C)c1ccc(NC(=O)c2cc3c(s2)-c2ccccc2SC3)cc1	x	x	18µM*	x	x	u
COCCn1c(=O)c(-c2ccc(Cl)cc2)nc2cnc(Oc3ccc(OC)cc3)nc21	x	x	u	x	x	-4%
CCC(C)NC(=O)c1cn(CC)c2ccc(S(=O)(=O)N3CCCCCC3)cc2c1=O (stereo unspecified)	-20%	u	11%	i	3%	u
CCOC(=O)CNC(=O)c1ccc(-c2nn(C)c(=O)c3ccccc23)cc1	x	i	-13%	i	x	-4%
Cc1c(Cl)cccc1NC(=O)CNS(=O)(=O)c1cccs1	x	i	-4%	i	x	-3%
O=C(Cn1c(=O)c2sccc2n(Cc2ccc([N+](=O)[O-])cc2)c1=O)NCCc1ccccc1	-2%	i	u	i	-28%	13µM*
Cc1ccccc1OCC(O)Cn1c(NCc2ccco2)nc2c1c(=O)n(C)c(=O)n2C (stereo unspecified)	-22%	u	12µM*	i	0%	10µM*
CCc1nnc(NC(=O)CCS(=O)(=O)c2ccccc2)s1	-1%	i	26µM*	i	-10%	u
COc1nc(NC(=O)c2ccc(F)cc2)nc(OC)c1-c1ccccc1	u	u	-1%	u	u	-27%
CCCCCCCCN1[C@@H](CC(=O)OCC)c2ccc(C(F)(F)F)cc2S1(=O)=O	-6%	u	13µM*	i	-18%	26µM*
COc1ccc(S(=O)(=O)N(CCc2ccccc2)CC(=O)Nc2cc(C)cc(C)c2)cc1OC	x	i	u	i	x	u
CCn1c(=N)c(C(=O)NC2CCCCC2)cc2c(=O)n3cccc(C)c3nc21	x	i	3%	i	x	9%
O=C(NCCc1ccccc1)c1ccc2c(c1)OCO2	0%	i	-19%	i	-2%	u
Cc1ccc(CN2CCSc3ccc(C(=O)Nc4cc(C)cc(C)c4)cc32)cc1	x	i	u	i	x	u
COc1cc(C(=S)N2CCOCC2)ccc1OS(=O)(=O)c1ccc(NC(C)=O)cc1	-25%	i	18µM*	u	u	9.2µM*
COc1ccc(-c2cc(N)n(S(=O)(=O)c3c(F)c(F)c(F)c(F)c3F)n2)cc1OC	7.1µM*	9.2µM*	0.18µM*	10µM*	4µM*	0.82µM*
CCCCNc1oc(-c2cccs2)nc1S(=O)(=O)c1ccccc1	5%	15µM*	-11%	u	u	u
O=C(Nc1nc(-c2ccccn2)cs1)c1cc(Cl)ccc1[N+](=O)[O-]	u	u	0.82µM*	i	u	1.5µM*
Cc1cccc(CCN2C(N(C)C)=NC[C@@H]2Cc2ccccc2)c1	u	u	u	u	-11%	u
COc1ccc2[nH]c(=O)c(CN(C3CCCCC3)C(c3nnnn3Cc3ccco3)C(C)C)cc2c1 (stereo unspecified)	-16%	12µM*	12µM*	u	-24%	u

Screening results (PubChem)
